aSyn 5UTR act = Activators via SNCA 5'UTR binding, MLPCN; alpha-synuclein 5'UTR reporter, activators screen; activity score, % (tested at 7.5 µM), hits read low; 7.1% of 300,000 active; AID 1814, 2009; in the data active = activity score below about -60%
Of the large screens only hits and unclear results are named; the others gave an inactive call. The list is a sample of the results.

CCCCCCn1c(=O)c(C(=O)Nc2cnccn2)c(O)c2ccccc21	none
Cc1cc(C)cc(N2C(=O)NC(=O)/C(=C\C=C\c3ccco3)C2=O)c1	aSyn 5UTR act -116
Nc1ccccc1C(=O)OCC(=O)N1CCc2ccccc21	aSyn 5UTR act -168
Cc1ccc(N2C(=O)NC(=O)/C(=C/C=C/c3ccco3)C2=O)cc1	aSyn 5UTR act -76
CC(Cc1ccccc1)N1Cc2ccccc2C1 (stereo unspecified)	aSyn 5UTR act -65
CC(C)c1ccc(N2C(=O)NC(=O)/C(=C/C=C/c3ccco3)C2=O)cc1	aSyn 5UTR act -130
COc1ccc2c(c1)/C(=C/c1cnc[nH]1)C(=O)N2	aSyn 5UTR act -62
CCCCn1c(O)c(/C(C)=N/NC(=O)Nc2ccccc2)c(=O)[nH]c1=O	aSyn 5UTR act -99
COc1ccc(O)c2c(=O)c3c(OC)cc4c(c3oc12)C1C=COC1O4 (stereo unspecified)	none
CCC(=NC(C)c1ccccc1)c1c(O)[nH]c(=O)[nH]c1=O (stereo unspecified)	none
CC/C=C/CC(=O)N[C@@H](c1ccccc1)[C@@H](O)C(=O)O[C@H]1C[C@@]2(O)[C@@H](OC(=O)c3ccccc3)C3[C@](C)(C(=O)[C@H](OC(C)=O)C(=C1C)C2(C)C)[C@@H](O)C[C@H]1OC[C@@]31OC(C)=O (stereo partly specified)	none
COc1cc2c(cc1OC)-c1c(OC)c(OC)c(OC)c3ccnc(c13)C2=O	none
Cc1cccc(-n2c(/C=C/c3ccc([N+](=O)[O-])o3)nc3ccccc3c2=O)c1	aSyn 5UTR act -212
O=C1NC(c2cccnc2)Nc2sc3c(c21)CCCC3 (stereo unspecified)	aSyn 5UTR act -98
C[C@@H]1O[C@@H](O[C@H]2C[C@@H](O)[C@]3(CO)[C@H]4[C@H](O)C[C@]5(C)[C@@H](C6=CC(=O)OC6)CC[C@]5(O)[C@@H]4CC[C@]3(O)C2)[C@H](O)[C@H](O)[C@H]1O	none
C[C@]12CCC3C(CCC4=CC(O)CC[C@@]43/C=N/O)C1(O)CCC2C1=CC(=O)OC1 (stereo partly specified)	none
CCN1C(=O)C(=Cc2ccc(C)s2)C(=O)N(CC)C1=S	aSyn 5UTR act -158
CCOC(=O)c1ccc(NC(=O)C2C3C=CC(O3)C2C(=O)O)cc1 (stereo unspecified)	aSyn 5UTR act -77
Cn1c(O)c(C(=N)COc2ccccc2)c(=O)n(C)c1=O	aSyn 5UTR act -67
CCCCCCn1c(=O)c(C(=O)Nc2c(C)n(C)n(-c3ccccc3)c2=O)c(O)c2ccccc21	aSyn 5UTR act -76
COc1ccc(C[C@H]2NC[C@H](O)[C@H]2OC(C)=O)cc1	none
O=C1NC(=O)C(C(CC(=O)c2ccccc2)c2ccccc2)C(=O)N1 (stereo unspecified)	aSyn 5UTR act -65
c1ccc(CN2CCc3nc4ccccc4cc3C2)cc1	aSyn 5UTR act -171
CCCCCn1c(=O)c(C(=O)Nc2ccccn2)c(O)c2ccccc21	none
Cn1ncnc2c(=O)n(C)c(=O)nc1-2	none
CN(C)C(=O)Oc1ccc2c(c1)O/C(=C\c1cccc(Cl)c1)C2=O	aSyn 5UTR act -72
Cc1c2ccncc2c(C)c2c1[nH]c1ccccc12	none
O=C1NC(=O)N(c2ccccc2)C(=O)/C1=C\C=C\c1ccccc1	aSyn 5UTR act -119
Cc1cc(C(=O)N=Nc2c(O)n(C)c3ccccc23)c(C)o1	aSyn 5UTR act -180
CN(C)C(=O)Oc1ccc2c(c1)O/C(=C\c1ccc(Cl)cc1)C2=O	aSyn 5UTR act -87
COc1cc2c(c(OC)c1OC)-c1ccc(O)cc1[C@@H](NC(C)=O)CC2	none
C[C@]12C=CC(=O)C=C1C=C[C@@H]1C2CC[C@]2(C)C(=O)CCC12 (stereo partly specified)	aSyn 5UTR act -120
Nc1c2c(nc3sc4c(c13)CCCCC4)CCCC2	aSyn 5UTR act -139
O=C(Nc1ccc(Cl)cc1)OC1CN2CCC1CC2 (stereo unspecified)	aSyn 5UTR act -114
CCCCCCCCCCCCCCCC[N+](C)(C)C	none
CCN1C(=O)C(=C2C=C(C)OC(C)=C2)C(=O)N(CC)C1=S	aSyn 5UTR act -75
Cc1cc(C(=O)CS(=O)(=O)c2ccccc2)cc(C)c1OC(=O)N(C)C	aSyn 5UTR act -71
O=Cc1cn(Cc2ccc(F)cc2)c2ccccc12	none
COc1ccc(-c2cc(=NCC(=O)O)c3ccccc3o2)cc1	aSyn 5UTR act -128
O=c1c2ccccc2nc(/C=C/c2ccc([N+](=O)[O-])o2)n1-c1ccc(O)cc1	none
Cc1cc(N(CCCl)CCCl)ccc1/C=N/N=C(\N)c1cnccn1	aSyn 5UTR act -74
N#Cc1ccccc1NC(=O)CN1CC=C(c2ccccc2)CC1	aSyn 5UTR act -63
COC(=O)C[C@]1(C(=O)OC)CN(C#N)N(c2ccc(Cl)cc2)C12c1ccccc1-c1ccccc12	none
Cc1nn(CC(C)C)c(Cl)c1C(=O)NC1CCC(C)CC1 (stereo unspecified)	aSyn 5UTR act -123
C/C=C(\C)C(=O)OC1C(C)=C2C(C1OC(=O)CCCCC)C(C)(OC(C)=O)CC(OC(=O)CCC)C1(O)C2OC(=O)C1(C)O (stereo unspecified)	none
O=C1Nc2ccccc2/C1=C/c1nc2ccccc2c(=O)n1-c1ccc(O)cc1	aSyn 5UTR act -77
CC(=O)Nc1ccccc1C(=O)OCc1ccc(F)cc1	aSyn 5UTR act -84
Cc1ccc(-c2cc(-c3ccc(C)cc3)[n+](-c3ccc(C(=O)[O-])cc3)c(-c3ccc(C)cc3)c2)cc1	none
CCOc1ccc(-c2c(C)n(-c3ccc(OCC)cc3)c3[n+]2CCCCC3)cc1	none
O=C1NC(=O)N(Cc2ccc(F)cc2)C(=O)/C1=C\C=C\c1ccco1	aSyn 5UTR act -270
COc1ccc(OC)c(/C=N/OC(=O)Nc2ccc(Cl)cc2)c1	aSyn 5UTR act -63
C[C@@]1(CO)[C@H](O)CC[C@@]2(C)[C@H]1CC[C@H]1C[C@@H]3C[C@@]12CC[C@]3(O)CO	none
Cc1ccccc1NC(=O)CCl	aSyn 5UTR act -71
O=Cc1cn(Cc2ccc([N+](=O)[O-])cc2)c2ccccc12	none
CCC(=Nc1cc(OC)ccc1OC)c1c(O)[nH]c(=O)[nH]c1=O	none
Cc1cc(C(=O)CS(=O)c2ccc(F)cc2)cc(C)c1OC(=O)N(C)C (stereo unspecified)	aSyn 5UTR act -68
CC1=CC(=C2C(=O)NC(=S)NC2=O)C=C(C(F)(F)F)N1Cc1ccccc1	none
O=C(Nc1cccc(Cl)c1)OC1CN2CCC1CC2 (stereo unspecified)	aSyn 5UTR act -64
Cn1cnc([N+](=O)[O-])c1Sc1ccc([N+](=O)[O-])cc1	aSyn 5UTR act -66
CC(=O)Nc1ccccc1C(=O)OCC(=O)c1ccc2c(c1)OCCO2	aSyn 5UTR act -62
CCC(C)C(=O)N[C@@H](c1ccccc1)[C@@H](O)C(=O)O[C@H]1C[C@@]2(O)[C@@H](OC(=O)c3ccccc3)C3[C@](C)(C(=O)[C@H](OC(C)=O)C(=C1C)C2(C)C)[C@@H](O)C[C@H]1OC[C@@]31OC(C)=O (stereo partly specified)	none
Cc1ccc(-c2nn(Cc3ccccc3)cc2C=O)cc1	aSyn 5UTR act -138
CC(=O)O[C@@H]1/C=C/[C@](C)(O)C[C@@H](C)C/C=C/[C@H]2[C@@H]3O[C@]3(C)[C@@H](C)[C@H]3[C@H](Cc4ccccc4)NC(=O)[C@@]312	none
Cc1cc(N2CCOCC2)nc2ccc(NC(=O)CCC(=O)N3CCC4(CC3)OCCO4)cc12	aSyn 5UTR act -88
COc1ccc(-c2cc(=Nc3cccc(C(=O)O)c3)c3cc(C)ccc3o2)cc1	aSyn 5UTR act -81
COc1ccc(CNCCc2c(C)[nH]c3ccc(OC(F)(F)F)cc23)c(OC)c1	none

From PubChem
